Data published in ChEMBL document CHEMBL3988442, “University of Dundee, Small-Polar-MMV Screening Library” (2021).
Out of some 48,000 compounds screened, about 13,000 (27%) showed an effect of 50% or more. The list shows a part of the results.

tested on: Wolbachia pipientis; experiment: Anti-Wolbachia Cell-Based Screen; type: functional; design: scale not given: in the data most compounds retested in dose-response had high values; details: 5 µM

Row | Structure (SMILES) | Percent Effect
1 | CC(=O)N1CCC(c2nc(C)cc(-c3ccccc3C(=O)O)n2)CC1 | 83.33%
2 | CN(C)C(C(=O)N1CCSCC1)c1ccccc1F (configuration not stated) | 0.1762%
3 | OCCn1cc(CN2CCN(CCOCC(F)(F)F)CC2)cn1 | 2.281%
4 | CC(=O)N1CCCN(C(=O)NCc2cc[nH]n2)CC1 | -2.345%
5 | COc1cccc(C(C)N2CCN(S(=O)(=O)CCCF)CC2)c1 (configuration not stated) | 11.55%
6 | CCC(CN1CCCCC1)NC(=O)C1(c2ccc(F)cc2)CC1.O=C(O)CC(O)(CC(=O)O)C(=O)O (configuration not stated) | 147.4%
7 | COc1ccc(NCc2ccccc2N2CCN(C(C)=O)CC2)cn1 | 3.995%
8 | CN(C)c1cccc(C(=O)N2C[C@H]3CC[C@@H]2CN(C(=O)C2CCC2)C3)c1 | -25.57%
9 | CC(C)c1ncc(CN2C[C@@H](CN3CCCN(C)CC3)[C@@H](CO)C2)cn1 | -6.838%
10 | Cc1ccc(CN2CCC3(CCN(Cc4ccncc4)CC3)CC2)cc1 | -6.544%
11 | Cc1cnn(CCNCc2cccnc2)c1 | -0.61%
12 | O=C(N[C@@H]1CN(CCc2ccc(F)cc2)C[C@H]1O)c1cscn1 | 115.2%
13 | CN(CCCC#N)C1CCCN(Cc2noc(C3CC3)n2)C1 (configuration not stated) | -8.895%
14 | CCC(C)N(Cc1sccc1C)C(=O)c1cnc[nH]1 (configuration not stated) | 112.1%
15 | COc1cc(F)c(C(=O)NCc2ccon2)c(F)c1 | -19.7%
16 | C[S+]([O-])c1nncn1CC(=O)c1ccc(Cl)c(Cl)c1 (configuration not stated) | 17.05%
17 | Cc1ccc(NC2CCCN(CCCc3ccccc3)C2)nn1 (configuration not stated) | 90.19%
18 | Cn1cc(CN2C[C@@H]3COC[C@]3(CNC(=O)c3ccco3)C2)cn1.O=C(O)C(F)(F)F | -7.864%
19 | Cc1nc[nH]c1-c1c(-c2ccccc2)ncn1C1CCNC1 (configuration not stated) | 7.819%
20 | Cc1oc(-c2cccs2)nc1C(=O)N1CCCC1Cn1cccn1 (configuration not stated) | 103.5%
21 | CC(C)[C@@H]1CN(CCCOc2ccc(F)cc2)C[C@H]1NS(C)(=O)=O | 10.36%
22 | Cc1ccc(NC(=O)Cn2ccc3c(=O)n(C)ccc32)cc1F | 136.8%
23 | Cc1nc(C2CCCN(C(=O)c3ccc(OCC4CC4)nc3)C2)no1 (configuration not stated) | 97.67%

Row | Structure (SMILES) | Percent Effect
24 | Cc1ccccc1C(C)CC(=O)N1CC[C@H](O)C1 (some centres not stated) | -9.659%
25 | CC(C)Cc1cc(C(=O)N2CC(OCc3ccccc3F)C2)n(C)n1 | 4.315%
26 | CN(C)CCN1C(=O)CCC12CCCN(C(=O)CC1CC1)CC2 (configuration not stated) | 109.9%
27 | O=C(O)CCc1cc2n(n1)CCCN(C(=O)c1ccc(F)cc1F)C2 | -66.14%
28 | Cc1nccn1-c1cc(CNC(=O)CCC2CCCO2)ccn1 (configuration not stated) | 10.65%
29 | CC(C)N(C)Cc1cncc2c1CCN(C(=O)c1cccc(C#N)c1)C2.Cl.Cl | -11.44%
30 | CS(=O)(=O)Cc1nc(CCc2ccccc2)nn1-c1ccccn1 | -12.46%
31 | CCc1noc(CNc2ccc(CC(=O)N3CCSCC3)cc2)n1 | 21.21%
32 | O=C(O)c1ccc(S(=O)(=O)Nc2cccc(CC(F)(F)F)c2)c(F)c1 | -7.999%
33 | Cc1nn(C)c(C)c1CCC(=O)N1CCCC1Cn1cccn1 (configuration not stated) | 11.22%
34 | CCCOCC(=O)N1CCC2(CC1)c1nc[nH]c1CCN2S(C)(=O)=O | -9.401%
35 | CN(C)[C@@H]1CN(Cc2ccc(O)cc2)C[C@H]1c1cn(C)c2ccccc12.Cl | 86.16%
36 | O=C(c1cccnc1)N1CCc2c(COCC3CC3)cncc2C1 | 11.19%
37 | Cc1cnn(C2CCCN(C(=O)c3ccc(-n4cccn4)nc3)C2)c1 (configuration not stated) | 95.03%
38 | Cn1cc(N)c(-c2nnc3n2CCCC3)n1 | 140.1%
39 | CC(=O)Nc1nc(C(=O)Nc2ccc(F)cc2)cs1 | -0.1776%
40 | CCCN1CCC(N2CCC(Cn3cc(CC(C)O)nn3)CC2)CC1 (configuration not stated) | -21.76%
41 | COC(=O)N1CC2=CC(C)(C)COc3ccc(OC)c(c32)C1 | 125.4%
42 | CNc1c(NCc2ccco2)c(=O)c1=O | 113.6%
43 | CNc1nc(C(=O)N2CCC3(CCCN(CCOC)C3=O)C2)cs1 (configuration not stated) | -30.8%
44 | O=C(c1coc(COc2cccc3cnccc23)n1)N1CCCCCC1 | 5.374%
45 | CN(Cc1ccncc1)C1CC2(CCN(c3ncccn3)CC2)C1.O=C(O)C(F)(F)F.O=C(O)C(F)(F)F.O=C(O)C(F)(F)F | -4.65%
46 | COC(=O)c1cccc(CNC(=O)CCC(F)(F)F)c1 | -15.88%

Row | Structure (SMILES) | Percent Effect
47 | COCc1cc(N(C)Cc2cc(C(C)(C)C)n[nH]2)ncn1 | -4.66%
48 | O=C(O)C(F)(F)F.O=C1COC2(CCN(Cc3ccco3)CC2)CN1CCn1cccn1 | 4.018%
49 | CS(=O)(=O)N1CCN(CC(O)COc2ccc(Cl)cc2)CC1 (configuration not stated) | 153.2%
50 | Cc1nnsc1CN1CC[C@@](O)(C2CCC2)[C@H](C)C1 | -20.69%
51 | Cc1cccc2c1nc1n2[C@@H](CNC(=O)Cc2ccccc2)COC1 | -6.284%
52 | Cl.c1cnc2c(c1)cc(C1CCOCC1)n2CCN1CCOCC1 | -3.513%
53 | CCC(=O)N(C)Cc1cccc(OC(C)C)c1 | -5.096%
54 | Cn1c(CN2CCOCC2)cc(=O)c(O)c1CN1CCCCC1 | 117.1%
55 | Cc1nc2cc(O)nn2c(C)c1CCC(=O)N(C)CCC(C)C | 96.83%
56 | CC1(C(=O)NCc2cccc(C(F)(F)F)c2)CCOCC1 | 102.7%
57 | COCCN1CCC(NC(=O)C/C=C/c2ccc(C(C)C)cc2)CC1 | -16.81%
58 | Cc1noc([C@]23COC[C@H]2CN(C(=O)COC2CCCC2)C3)n1 | 97.21%
59 | CCNC(=O)N1CCC(NC(=O)NCCCc2cccc(F)c2)C1 (configuration not stated) | -2.549%
60 | Cc1cnn(CC2CCCN2Cc2nnc(C)o2)c1 (configuration not stated) | 108.8%
61 | COc1ccccc1CN1CC[C@H]2C[C@H](C(=O)N3CCCC3)O[C@H]2C1.O=C(O)C(F)(F)F | -2.148%
62 | Cn1nc(Cn2ccnc2)c2c1CN(c1nccs1)C2.O=C(O)C(F)(F)F.O=C(O)C(F)(F)F | 4.707%
63 | CCC(C)NC(=O)NCCCn1nc2ccccn2c1=O (configuration not stated) | -2.078%
64 | Cc1cc(C(=O)N(C)CC(F)(F)C(F)(F)F)ccc1-n1cncn1 | -4.765%
65 | c1ccc(-n2cncn2)c(CNCCn2cccn2)c1 | -10.78%
66 | O=C(c1csc(-c2ncccn2)n1)N1CCN(C2CCCC2)CC1 | -8.107%
67 | COc1ccc(OC)c(C2CCN(C3CCOCC3)C2)c1 (configuration not stated) | 1.409%
